Several values for one entry are separate records, joined by “and”; a condition that tells them apart may be missing. Identical values can stand only once. Inconclusive results are not listed. Values without a mark were called inactive. Activity calls are given as the source filed them. Calls follow the shape of the dose curve; as a rule, active = well fitted cell-killing curve with a large enough effect in the repeat runs; inconclusive = weak or mixed curves, or effect the other way; inactive = flat fitted curve, though single readings scatter.
assay: qHTS RealTime-Glo MT Cell Viability Assay in HEK293 cells - 32 hour (AID 1224868); conditions: RealTime-Glo luminescence; series mostly up to 76.8 µM; activity change, negative = cytotoxic: at the top concentration; also: nearly all actives have a fitted effect of over 50% in size; as to activity change, negative = cytotoxic: top concentration of the series differs between compounds
Excerpt: National Center for Advancing Translational Sciences [NCATS]
NIH Chemical Genomics Center [NCGC]
U.S. Environmental Protection Agency [EPA]
National Institutes of Environmental Health Sciences [NIEHS]
National Toxicology Program [NTP]
U.S. Food and Drug Administration [FDA]
Measure of cell viability is critical in the cell-base assay. Analysis of cell viability is necessary for the characterization of cell responses to cytotoxic drugs and environmental stress. A RealTime-Glo MT Cell Viability Assay to monitor cell viability in real time of continues cell culture during 40 hours of compound treatment was used to screen Tox21 10K library compounds in Hek293 cells. The RealTime-Glo MT Cell Viability Assay is a nonlytic, homogeneous, bioluminescent method to measure cell viability in real time using a simple, plate-based method. The assay involves adding NanoLuc luciferase and a cell-permeant prosubstrate to cells in culture. Viable cells reduce the proprietary prosubstrate to generate a substrate for NanoLuc luciferase. This substrate diffuses from cells into the surrounding culture medium, where it is rapidly used by the NanoLuc Enzyme to produce a luminescent signal. The signal correlates with the number of viable cells, making the assay well suited for cytotoxicity studies.
Tox21 Assay Protocol Summary:
The mixture of Hek293 cell suspension and reagents were dispensed at 600cells/6 ul/well in 1536-well tissue culture treated black solid bottom plates using a Multidrop dispenser. After the assay plates were incubated at a 37 C/5% CO2 incubator for 5 hours, 23 nL of compounds dissolved in DMSO, positive and negative controls was transferred to the assay plate by a pintool work station. The plates were incubated at 37 C for 40 hours. The luminescence intensity were measured at 0h, 8h, 16h, 24h, 32h and 40h time points using ViewLux plate reader during compound treatment.
% is scaled to controls: 0 for no effect and ±100 for the full control effect; potency is read from the fitted curve at half-maximal effect.

| Compound | activity change, negative = cytotoxic | Potency |
| --- | --- | --- |
| Cc1cccc(CN2CCN(C(c3ccccc3)c3ccc(Cl)cc3)CC2)c1 (stereo not given) | -12.2% [at 35.3 µM] |  |
| N=C1C=CC(=C(c2ccc(N)cc2)c2ccc(N)cc2)C=C1 |  | 2.19 µM (active) |
| CCCCCCCCCCCCCCCCCC[N+](C)(C)Cc1ccccc1 |  | 2.78 µM (active) |
| [Cl][Bi]([Cl])([c]1ccccc1)([c]1ccccc1)[c]1ccccc1 |  | 2.44 µM (active) |
| CCCCCCCC/C=C/CCCCCCCC1=NCCN1CCO |  | 19.5 µM (active) |
| O=c1[nH]sc2ccccc12 |  | 30.9 µM (active) |
| Oc1cccc2cc3cccc(O)c3c(O)c12 | 0.413% |  |
| C[C@H](CCC(=O)O)[C@H]1CC[C@H]2[C@@H]3CC[C@@H]4C[C@H](O)CC[C@]4(C)[C@H]3CC[C@]12C |  | inactive |
| CCCN(CCC)c1c([N+](=O)[O-])cc(C(F)(F)F)c(N)c1[N+](=O)[O-] |  | 19.4 µM (active) |
| Clc1ccccc1C(c1ccccc1)(c1ccccc1)n1ccnc1 |  | 21.9 µM (active) and 6.74 µM (active) |
| CCCCCCCCCCCCCCCS(=O)(=O)Oc1ccccc1 | -27.8% [at 35.3 µM] |  |
| COc1ccc(C(=O)/C(Br)=C\C(=O)O)cc1 |  | 38.9 µM (active) |
| O=C(O)c1ccc(Cl)c(Cl)c1 | 3.2% |  |
| C/C=C(\C)C(=O)OCc1ccccc1 | -3.59% |  |
| OCCCCCCCCCCCCBr |  | 9.92 µM (active) |
| Nc1cc(C(F)(F)F)ccc1S | 4.29% [at 35.3 µM] |  |
| COC(=O)C1=C(C)NC(C)=C(C(=O)OCCc2ccc(N3CCN(C(c4ccccc4)c4ccccc4)CC3)cc2)C1c1cccc([N+](=O)[O-])c1 (stereo not given) | -1.05% [at 35.3 µM] |  |
| NC(=O)C1(N2CCCCC2)CCN(CCCN2c3ccccc3CCc3ccc(Cl)cc32)CC1 |  | 21.3 µM (active) |
| Cc1cc2c(cc1C(F)(F)F)N(C(=O)Nc1ccc(Oc3cccnc3C)nc1)CC2 |  | 4.97 µM (active) |
| Clc1ccc2n[nH]nc2c1 | 10.3% |  |

| Compound | activity change, negative = cytotoxic | Potency |
| --- | --- | --- |
| CCCCCCCC/C=C\CCCCCCCCOCCO |  | 3.19 µM (active) |
| ON=C1CCCC1 |  | 25.4 µM (active) |
| Cc1cc(O)c(C(C)(C)C)cc1C(C)(C)C |  | 17.4 µM (active) |
| CCc1cc(Cc2cc(CC)cc(C(C)(C)C)c2O)c(O)c(C(C)(C)C)c1 |  | 19.5 µM (active) |
| COc1cccc(N)c1 | 0.387% |  |
| Cc1c(C)c2c(c(C)c1O)CCC(C)(COc1ccc(CC3SC(=O)NC3=O)cc1)O2 (stereo not given) |  | 38.9 µM (active) |
| CC(C)n1nc(-c2cc3cc(O)ccc3[nH]2)c2c(N)ncnc21 |  | 0.239 µM (active) |
| Nc1c2ccccc2nc2ccccc12 |  | 7.66 µM (active) and 2.39 µM (active) |
| NNc1nc(-c2ccc([N+](=O)[O-])cc2)cs1 |  | 24.5 µM (active) |
| NC(=O)N1C(=O)C(C(=O)c2cc(Cl)cs2)c2cc(F)c(Cl)cc21 (stereo not given) | 0.575% |  |
| NC(=O)NS(=O)(=O)c1ccc(N)cc1 | 3.09% [at 35.3 µM] |  |
| c1ccc(CSCc2ccccc2)cc1 | -6.77% |  |
| CCOC(=O)c1nc(C(Cl)(Cl)Cl)n(-c2ccc(Cl)cc2Cl)n1 | -12.4% |  |
| Nc1ccc2c3c(cccc13)-c1ccccc1-2 |  | 24.8 µM (active) |
| Cc1cccc(S(=O)(=O)O)c1C | -2.51% |  |
| CNc1ccc(O)cc1 |  | 12.3 µM (active) |
| Cc1oc(-c2ccccc2)nc1CCC(=O)c1ccc(CC2SC(=O)NC2=O)cc1 (stereo not given) | -20.9% [at 35.3 µM] |  |
| CC[C@H]1O[C@]2(CC[C@@H]1C)C[C@@H]1C[C@@H](C/C=C(\C)C[C@@H](C)/C=C/C=C3\CO[C@@H]4[C@H](O)C(C)=C[C@@H](C(=O)O1)[C@]34O)O2 |  | 24.3 µM (active) |
| CCCCN1C(=O)[C@@H]([C@H](O)C2CCCCC2)NC(=O)C12CCN(Cc1ccc(Oc3ccc(C(=O)O)cc3)cc1)CC2 | -27.9% |  |
| CC(C)(C)C(=O)OCOC(=O)[C@@H]1N2C(=O)[C@@H](NC(=O)[C@H](N)c3ccccc3)[C@H]2SC1(C)C | 1.36% [at 35.3 µM] |  |

— PubChem BioAssay (Tox21)
